Experimental data: PubChem BioAssay (NCI)
This is part of a sample that, as a whole, favours compounds with a hit. Of some 83,000 tested, about 20% had one in any assay.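 Cells were grown in 96-well plates and exposed to the test compound at a single concentration for 48 hours; results are reported as percent growth, with values below 10 considered active.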 The source made the active and inactive calls.

The compounds below were run on HL-60(TB) leukemia (assay: NCI-60 one-dose screen, 48 h (100 = growth as untreated, 0 = no growth, -100 = all killed)). Settings: 10 µM unless noted.

SMILES | growth
CC(C)=CCc1cc2c(cc1O)C1=C(C(=O)C3=C(C1=O)S(=O)(=O)CCN3)C(C=C(C)C)O2 (stereo not given) | -36% (active)
O=C1/C(=C/c2ccc(Cl)cc2)SC(=Nc2ccc(Cl)cc2)N1Cc1nc2ccccc2[nH]1 | 95.8% (inactive)
CCCCC#Cc1c(I)n(C)c(=O)[nH]c1=O | -10.8% (active)
CCOc1cc(\C=N/N=C(N)/C(N)=N\N=C/c2ccc(O)c(OCC)c2)ccc1O | 121% (inactive)
CC(NC(=O)CCl)c1ccccc1 (stereo not given) | 83.4% (inactive)
Cc1cc(Cc2cc(C)c(N)cc2N)c(N)cc1N | 85.6% (inactive)
NC(=O)NCCCC(N)C(=O)O (stereo not given) | 105% (inactive)
CCCCCCCCN(CCCCCCCC)C(=N)c1ccnc2ccccc12 | -68.5% (active)
O=[N+]([O-])c1ccc(-n2[nH]nnc2=S)cc1 | 105% (inactive)
CCC/C(=N\NC(N)=O)C(OC)OC | 86.5% (inactive)
CNC(=O)c1cn(C2CC2)c2cc(N3CCN(C(=O)c4cc(OC)c(OC)c(OC)c4)CC3)c(F)cc2c1=O | 101% (inactive)
CN(C)CCCn1c2c(c3ccc(N4CCNCC4)cc3c1=O)C(=O)c1ccccc1-2 | 8.73% (active)
N#C/C(=C\c1c(-c2ccccc2)[nH]c2ccccc12)C(=O)c1ccc(Cl)cc1 | 12.7% (inactive)
O=C(COc1ccc(Cl)cc1)N1CCN(Cc2ccc3c(c2)OCO3)CC1 | 109% (inactive)
CC(=O)[C@@]12O[C@](C)(c3ccccc3)O[C@@H]1CC1C3CCC4=CC(=O)CC[C@]4(C)C3CC[C@@]12C (stereo not given in full) | 0.639% (active)
CCOc1nc(-c2ccccc2)cc2c(O)c(C(=O)NC(C)C)[nH]c(=O)c12 | 168% (inactive)
Cn1cc(-c2csc(-c3cn(C)c4ncccc34)n2)c2cc(F)cnc21 | 86.4% (inactive)
CCCCCCCCCc1ccc(OCCOCCOCCOCCOCCOCCOCCOCCOCCO)cc1 | -40.9% (active)
COc1cccc(NC(=O)Nc2ccc(Nc3ncnc4sc5c(c34)CCN(C(=O)CCl)C5)cc2)c1 | 90% (inactive)
CN1CCN(c2nc(Nc3ccc(O)cc3)nc3ccccc23)CC1 | 61.4% (inactive)

SMILES | growth
CCC12OC(COc3ccccc3)CN1CCN2c1ccccc1 (stereo not given) | 94.7% [100 µM] (inactive)
CN(C)c1ccc(/C=C(\C#N)c2nc3ccccc3n2C)cc1 | 1.21% (active)
Cc1cc(C)c2c(=O)[nH]c(SCC(=O)Nc3cccc(S(=O)(=O)N(C)C)c3)nc2n1 | 97.2% (inactive)
O=C1c2ccccc2C(=O)c2c([N+](=O)[O-])ccc(Cl)c21 | 111% (inactive)
CN(C)CCCNC(=O)c1cncnc1Nc1ccc(OCc2cccc(F)c2)c(Cl)c1 | -60.7% (active)
O=C(C1CCC1)N1N=C(c2ccc(-n3ccc(C(F)(F)F)n3)cc2)CC1c1ccc[nH]1 (stereo not given) | 97.8% (inactive)
COc1ccccc1CNc1nc(N)nc2[nH]c3ccc(O)cc3c12 | 34.3% (inactive)
COc1ccc(-c2cn(-c3ccc(Cl)cc3)c(=S)[nH]2)cc1OC | 56.1% (inactive)
COc1ccc(C2=NC(=O)NC2c2ccc(OC)cc2)cc1 (stereo not given) | 61.2% (inactive)
CCOC(=O)C(=O)CC(=O)c1ccccc1 | 95.5% (inactive)
N#Cc1c(NC(=O)c2ccccc2)sc2c1CCC(=O)C2 | -2.62% (active)
COc1ccc(C2CC(c3ccc(Nc4nc(Nc5ccc(F)cc5)nc(Nc5ccc(Cl)cc5)n4)cc3)=NN2C(C)=O)cc1 (stereo not given) | 206% (inactive)
N#Cc1c(-c2ccc(F)cc2)nc(N=Nc2c(O)[nH]c3ccccc23)nc1N1CCOCC1 | 101% (inactive)
CCCCCCCCCCCCCC/C=C\C(CC(=O)O)C(=O)O (stereo not given) | 72.4% (inactive)
CC(C)OC(=O)OCOP(=O)(OCOC(=O)OC(C)C)C1CCCN(O)C1=O (stereo not given) | 6.5% (active)
Oc1c(Cl)cc(Cl)cc1C(c1cc(Cl)cc(Cl)c1O)C(Cl)(Cl)Cl | 1.53% (active)
COc1ccc(CNC(=O)c2c(C)n([O-])c3ccccc3[n+]2=O)cc1 | 101% (inactive)
COc1cc(/C=N/NC(=O)c2ccc(C)nc2)cc(OC)c1OC | 56% (inactive)
Cc1ccccc1Nc1cc(O)c2c(=O)cc(-c3ccccc3)oc2c1 | 8.58% (active)
CN1CCN(CC(=O)Nc2cccc(-n3cc(-c4ccncc4)c(-c4ccc(Cl)c(O)c4)n3)c2)CC1 | 5.27% (active)
